The values that follow come from PubChem BioAssay.

Structures are written as SMILES. Several values for one entry are separate records, joined by “and”; a condition that tells them apart may be missing. Equal entries are not always repeated. Activity calls are given as the source filed them.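 How the source made its calls, unless noted: active means compounds whose cell count with miR-34 switched on is under 0.7 times the count with it off; inactive means the rest.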

Experiment [1] in a line: P. berghei load reduction in hepatocytes – cell-based, HepG2, luciferase luminescence, HepG2 viability, primary screen (AID 624349; in the data active means parasite load remaining mostly below about 12%, no sharp cut-off; inactive means mostly above about 10%;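 further: 100% = mean of DMSO negative control wells on the same plate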). Particulars: P. berghei liver stage in HepG2, luciferase luminescence, concentration not given here; parasite load remaining: stronger effect = lower value; viability: measured here: HepG2 viability without parasites.
Experiment [2] can be described thus: viability loss with induced miR-34 in A549 – imaging, A549 dox-inducible miR-34, nuclei and caspase counts, primary screen (AID 1347080). Particulars: A549 miR-34 inducible, Hoechst nuclei count, 48 h.
Experiment [3] can be described thus: MELAS cybrid and Rieske KO viability enhancers – cell-based, MELAS cybrids, Rieske KO mouse fibroblasts, CellTiter-Glo, primary screen (AID 1508586;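 active means mean z-score across replicates of 1.96 or higher in either the MELAS or the Rieske mutant cell line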;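 further: z relative to plate mean and SD of compound and empty wells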). Particulars: low glucose. Background: In ATP-based viability assays light output follows the ATP content of the culture.
Experiment [4] can be described thus: galactose survival enhancers in mitochondrial complex I cybrids – cell-based, galactose medium, ATP luminescence, primary screen (AID 1645843;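 active means z-score of at least 1.8 in each of two replicates, scored against plate mean and spread of sample wells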;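 further: positive z means more ATP and so rescue of galactose-driven cybrid death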). Particulars: complex I mutant cybrid cells, 72 h, stronger effect = higher value.
Experiment [5] can be described thus: compounds altering viability of human ES cells (AID 493140; call rule not given here;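 further: cells exposed to compounds for four days before counting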). Particulars: human embryonic stem cell survival screen; stronger effect = higher value.
Setting [6] is: stronger effect = lower value, cell number ratio, induced over uninduced.
Setting [7] is: measured here: relative caspase fold change +Dox/-Dox.
The mark [8] stands for this setting: measured here: total cells with miR-34 induction, stronger effect = lower value.
[9] abbreviates: measured here: total cells without miR-34 induction.
Setting [10] is: MELAS cybrid survival, CellTiter-Glo 48 h, stronger effect = higher value.
The mark [11] stands for this setting: Rieske KO mouse fibroblast survival, CellTiter-Glo 72 h.

One may read the viability as a read-out of living cells in per cent, often relative to untreated cells. As for `CO[C@H]1[C@@H]([C@@]2(C)O[C@@H]2CC=C(C)C)[C@]2(CC[C@H]1OC(=O)/C=C/C=C/C=C/C=C/C(=O)O)CO2`, the parasite load remaining in experiment [1] is 21% (inactive). In experiment [1], the viability turned out to be 104%. Further, the fold change in experiment [2] (setting [6]) was 0.953 (inactive); in experiment [2] (setting [7]) it was 1.44. Besides, the cell count worked out at 6670 in experiment [2] (setting [8]) and 7000 in experiment [2] (setting [9]). For the same molecule, the z-score in experiment [3] (setting [10]) was 0.116 (inactive); in experiment [3] (setting [11]) it was -0.135; in experiment [4], -0.585 (inactive).

For `CC(C)NC[C@@H](O)c1ccc(O)c(O)c1`, the parasite load remaining in experiment [1] was 67.9% (inactive). Further, the viability in experiment [1] stood at 93.2%. Also, the fold change was 1.04 (inactive) and 0.887 (inactive) in experiment [2] (setting [6]); 1.51 and 1.13 in experiment [2] (setting [7]). Besides, the cell count in experiment [2] (setting [8]) is 10500 and 9200; in experiment [2] (setting [9]), 10100 and 10400. Besides, the z-score in experiment [3] (setting [10]) was 0.464 (inactive); in experiment [3] (setting [11]) it was -0.759; in experiment [4], -1.29 (inactive).

As for `C=C1CC[C@H](O)C/C1=C/C=C1\CCC[C@]2(C)[C@@H]([C@H](C)CCCC(C)(C)O)CC[C@@H]12`, the survival in experiment [5] is 84.6 (inactive). Also, the parasite load remaining in experiment [1] was 63.8% (inactive). Also, the viability in experiment [1] turned out to be 110%. Also, the fold change is 1.02 (inactive) and 0.856 (inactive) in experiment [2] (setting [6]); 1.06 and 1.42 in experiment [2] (setting [7]). The cell count in experiment [2] (setting [8]) was 6030 and 8450; in experiment [2] (setting [9]), 5930 and 9870. For the same molecule, the z-score in experiment [3] (setting [10]) was 0.872 (inactive); in experiment [3] (setting [11]), 0.441; in experiment [4], -1.75 (inactive).

`CS(=O)(=O)c1ccc([C@@H](O)[C@@H](COC(=O)CN)NC(=O)C(Cl)Cl)cc1`: in experiment [1], the parasite load remaining is 19.3% (inactive). Moreover, the viability in experiment [1] was found to be 69.5%. Further, the fold change is 0.967 (inactive) in experiment [2] (setting [6]) and 1.61 in experiment [2] (setting [7]). Further, the cell count in experiment [2] (setting [8]) was 9390; in experiment [2] (setting [9]) it was 9720. Besides, the z-score in experiment [3] (setting [10]) was -0.278 (inactive); in experiment [3] (setting [11]) it was 1.38; in experiment [4] it was -1.12 (inactive).

Consider `CC[C@H]1OC(=O)[C@H](C)[C@@H](O[C@H]2C[C@@](C)(OC)[C@@H](O)[C@H](C)O2)[C@H](C)[C@@H](O[C@@H]2O[C@H](C)C[C@H](N(C)C)[C@H]2O)[C@](C)(O)C[C@@H](C)/C(=N/OCOCCOC)[C@H](C)[C@@H](O)[C@]1(C)O`, for which the parasite load remaining in experiment [1] is 72.6% (inactive). In addition, the viability in experiment [1] is 69.5%. The figures for the fold change in experiment [2] (setting [6]) and in experiment [2] (setting [7]) were 0.917 (inactive) and 1.04, respectively. For the same molecule, the values for the cell count in experiment [2] (setting [8]) and in experiment [2] (setting [9]) were 9160 and 9990, respectively. Besides, the values for the z-score in experiment [3] (setting [10]), in experiment [3] (setting [11]) and in experiment [4] were -0.295 (inactive), -0.333 and 0.145 (inactive), respectively.

For `CC(C)C[C@@H](NC(=O)[C@H](Cc1ccccc1)NC(=O)c1cnccn1)B(O)O`, in experiment [1], the parasite load remaining was -0.325% (inactive). In experiment [1], the viability was 1%. Moreover, the fold change in experiment [2] (setting [6]) was 1.12 (inactive); in experiment [2] (setting [7]), 1.54. Also, the cell count in experiment [2] (setting [8]) is 1190; in experiment [2] (setting [9]) it was 1060. The z-score in experiment [3] (setting [10]) is -1.11 (inactive); in experiment [3] (setting [11]), 0.911; in experiment [4], -2.25 (inactive).

With `C=C1/C(=C/C=C2/CCC[C@]3(C)[C@@H]([C@H](C)CCCC(C)C)CC[C@@H]23)C[C@@H](O)C[C@@H]1O`, the parasite load remaining in experiment [1] was 43.3% (inactive). In addition, the viability in experiment [1] stood at 115%. Moreover, the fold change is 0.847 (inactive) in experiment [2] (setting [6]) and 0.894 in experiment [2] (setting [7]). Further, the cell count in experiment [2] (setting [8]) came to 8220; in experiment [2] (setting [9]), 9710. Moreover, the z-score in experiment [3] (setting [10]) was 0.628 (inactive) and 0.37 (inactive); in experiment [3] (setting [11]), 0.674 and -0.198; in experiment [4] it was -2.23 (inactive).

In the case of `CN1C[C@H](C(=O)N[C@]2(C)O[C@@]3(O)[C@@H]4CCCN4C(=O)[C@H](Cc4ccccc4)N3C2=O)CC2c3cccc4[nH]cc(c34)C[C@H]21` (some centres not stated), the parasite load remaining in experiment [1] was 81.9% (inactive) and 39.4% (inactive). The viability in experiment [1] is 69.3% and 96.5%. The fold change was 0.973 (inactive) and 0.855 (inactive) in experiment [2] (setting [6]); 1.1 and 1.21 in experiment [2] (setting [7]). Moreover, the cell count is 7780 and 9120 in experiment [2] (setting [8]); 8000 and 10700 in experiment [2] (setting [9]). Moreover, the figures for the z-score in experiment [3] (setting [10]), in experiment [3] (setting [11]) and in experiment [4] were -0.956 (inactive), -0.402 and 0.325 (inactive), respectively.

Turning to `CC[C@]1(O)C[C@H]2CN(CCc3c([nH]c4ccccc34)[C@@](C(=O)OC)(c3cc4c(cc3OC)N(C)[C@H]3[C@@](O)(C(N)=O)[C@H](O)[C@]5(CC)C=CCN6CC[C@]43[C@@H]65)C2)C1`, the parasite load remaining in experiment [1] was 29.7% (inactive). For the same molecule, the viability in experiment [1] was determined as 79.5%. Moreover, the results for the fold change in experiment [2] (setting [6]) and in experiment [2] (setting [7]) were 1.02 (inactive) and 1.58, respectively. Besides, the cell count in experiment [2] (setting [8]) was 1810; in experiment [2] (setting [9]) it was 1780. Further, the z-score was -2.11 in experiment [3] (setting [10]), 2.09 in experiment [3] (setting [11]) and -1.99 (inactive) in experiment [4].
